Measured values reported in PubChem BioAssay (NCI).
The panel holds about 83,000 compounds, 20% with a hit somewhere; the sample as a whole holds those more often.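 A percent growth of 40 corresponds to 60% growth inhibition; 0 means no net growth; -100 means all cells died. Active threshold: below 10.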 Calls of active or inactive are those of the source.

These compounds were tested on MDA-MB-468 breast (assay: NCI-60 one-dose screen, 48 h (100 = growth as untreated, 0 = no growth, -100 = all killed)). Details: 10 µM unless noted.

Compound | growth
C[C@@H](NC(=O)[C@@H](CC(=O)N1CCC(N2CCCCC2)CC1)N1C(=O)[C@@H](N2C(=O)OC[C@@H]2c2ccccc2)[C@H]1/C=C/c1cccc(Cl)c1)c1ccccc1 | 1.45% (active)
CCCCC(CC)OC(=O)C(Br)CC (stereo not given) | 106% (inactive)
C[N+]1(C)C2CC[C@@H]1CC(OC(=O)C(O)c1ccccc1)C2 (stereo not given in full) | 103% (inactive)
CCCN1C(=O)/C(=c2\sc3n(c2=O)NC2C(N=3)N(CC)C(=O)N2CC)c2ccccc21 (stereo not given) | 14.6% (inactive)
COC1C[C@H](O[C@@H]2C[C@H](O[C@@H]3C[C@H](O[C@@H]4C(=O)c5c(cc6cc(O[C@H]7C[C@@H](O[C@H]8C[C@@H](O)[C@H](O)C(C)O8)[C@H](O)C(C)O7)c(C)c(O)c6c5O)C[C@H]4C(OC)C(=O)[C@@H](O)[C@@H](C)O)OC(C)[C@H]3O)OC(C)[C@@H]2O)OC(C)[C@@H]1O (stereo not given in full) | -55% (active)
CC(=O)CS(C)(=O)=O | 109% (inactive)
Cc1ccc(-c2cc(-c3cccnc3)[nH]c(=O)c2C#N)cc1 | 106% (inactive)
CCO/C=N/C1=C(C#N)C(c2ccc(F)cc2)c2sc3c(C)cccc3c2O1 (stereo not given) | 6% (active)
COc1cc(-c2ccc3ncnc(NC(C)c4ccccc4)c3c2)cnc1OC (stereo not given) | -3.02% (active)
O=C(CN1C(=O)S/C(=C\c2ccccc2)C1=O)Nc1ccc(C(=O)/C=C/c2cc3ccccc3nc2Cl)cc1 | 63.1% (inactive)
COc1cc(-c2nc(N3CCN(C)CC3)c3ccccc3n2)cc(OC)c1OC | 38.4% (inactive)
Clc1cccc(-c2nc(-c3cccs3)no2)c1 | 3.37% (active)
O=C(Nc1ccc(-c2nc(-c3cccc(OCCN4CCOCC4)c3)c(-c3ccnc(Br)c3)[nH]2)cc1)c1ccccc1 | -6.35% (active)
OB(O)c1ccccc1 | 110% (inactive)
CC(SC(C)C(=O)N/N=C/c1cccc(Cl)c1)C(=O)N/N=C\c1cccc(Cl)c1 (stereo not given) | 97.4% (inactive)
COc1ccc([C@H]2c3[nH]c4ccccc4c3C[C@H]3C(=O)N(C4CCN(Cc5c(Cl)cccc5Cl)CC4)CC(=O)N23)c(OC)c1 | 92.8% (inactive)
CCC(C)N(CCNc1cc(OC)cc2cccnc12)CCC(C)C (stereo not given) | -24.8% (active)
COc1cc(Cn2c(-c3nonc3N)nc3ccccc32)ccc1C | 40.9% (inactive)
Cc1cc(N/N=C/c2nc(-c3ccc(Br)cc3)oc2C)c2cc(Cl)ccc2n1 | 25.8% (inactive)
Cc1cc(Nc2c3ccccc3nc3ccccc23)ccc1NS(C)(=O)=O | 23.6% (inactive)

Compound | growth
O=[N+]([O-])c1cccc(-c2nc3cc4nc5ccccc5[nH]c4cc3n2)c1 | 95.5% (inactive)
CC(C)=C1CCC(C)C/C1=N\N=C(N)N (stereo not given) | 101% (inactive)
O=C(C[Si](CC(=O)c1cccc(C(F)(F)F)c1)CC(=O)c1cccc(C(F)(F)F)c1)c1cccc(C(F)(F)F)c1 | 91% (inactive)
CCOC(=O)CCCCCCCCC(=O)OCC | 104% (inactive)
CCCCCCCCCCCCCCCCCBr | 99.8% (inactive)
O=C(Nc1nc(-c2ccc(Cl)cc2)nc2c1sc(=S)n2-c1ccccc1)C(F)(F)F | 70.1% (inactive)
COc1ccc(OC)c(/C=C/c2nc(SCc3ccccc3)n(-c3ccc(Cl)cc3)n2)c1 | 34.4% (inactive)
COc1ccc(/C(=N\O)c2cc(C)c(OC)c(C)c2)cc1O | 44.4% (inactive)
C(=N\Nc1nc(N/N=C/c2ccc3c(c2)OCO3)nc(N2CCCCC2)n1)/c1ccc2c(c1)OCO2 | 81.6% (inactive)
C[C@]12CC[C@@H]3c4ccc(O)c(N)c4CC[C@H]3[C@@H]1CC[C@@H]2O | 59.8% (inactive)
O=C(O)C(=O)O | 94.8% (inactive)
O=c1[nH]ccc2nc(N3CCC(O)CC3)nc(Nc3cccc(C(F)(F)F)c3)c12 | 14.5% (inactive)
COc1cc(-c2nn(-c3ccccc3)cc2-c2ccnc(NCCNS(=O)(=O)c3ccc(Cl)cc3)n2)ccc1Cl | 31.2% (inactive)
Cc1cccc2c3c(sc12)C(c1ccc(Cl)cc1)c1c(nc(CC(=O)Nc2ccccc2)[nH]c1=O)O3 (stereo not given) | 9.75% (active)
O=C(CSc1nc(-c2ccccc2)cn1-c1ccc(Cl)cc1)c1ccc([N+](=O)[O-])cc1 | 72.5% (inactive)
CCOC(OCC)c1cnc2nc(NC(C)=O)[nH]c(=O)c2n1 | 109% (inactive)
CC(C)(C)N1CCC1CN (stereo not given) | 97.2% (inactive)
CCOc1ccc(S(=O)(=O)c2ccc(C)cc2)c2c1no[n+]2[O-] | 103% (inactive)
COc1ccc(C2=NN(C(N)=S)C(c3ccc4c(c3)OCO4)C2)cc1 (stereo not given) | -0.33% (active)
COc1ccc(/C(=C/c2ccc3ccccc3c2)c2nn[nH]n2)cc1OC | 60.2% (inactive)
